Reference: PubChem BioAssay (Tox21)
Records with an inconclusive call do not appear. Entries that show only a call come without a potency. Unmarked numbers belong to inactive results. Calls of active or inactive are those of the source. Unless noted, calls come from the whole dose curve; as a rule, active = well fitted curve in the direction sought with a large enough effect in the repeat runs; inconclusive = weak or mixed curves; inactive = no such curve, though single readings can be large; an effect the other way counts as inactive or inconclusive.

Key:
[1] = qHTS assay to identify small molecule agonists of the estrogen receptor alpha (ER-alpha) signaling pathway in the presence of an antagonist - cell viability counter screen (AID 1259386);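 note: series mostly up to about 92 µM; cells exposed to compounds for 22 h at 37 °C before the viability read; nearly all actives have a fitted effect of over 30% in size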
Outline: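 Fluorescent CellTiter-Fluor viability signal from VM7Luc4E2 cells, with the reagent added during the final hour of a 22hr compound exposure at 37C in the presence of 10.0nM ICI-182,780.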

[2] = target: Progesterone receptor (Homo sapiens) (UniProt P06401); assay: qHTS assay to identify small molecule agonists of the progesterone receptor (PR) signaling pathway (AID 1346784; calls by dose curve; note: nearly all actives have a fitted effect of over 30% in size)
Sequence of Progesterone receptor (Homo sapiens) (P06401 whole entry, looked up): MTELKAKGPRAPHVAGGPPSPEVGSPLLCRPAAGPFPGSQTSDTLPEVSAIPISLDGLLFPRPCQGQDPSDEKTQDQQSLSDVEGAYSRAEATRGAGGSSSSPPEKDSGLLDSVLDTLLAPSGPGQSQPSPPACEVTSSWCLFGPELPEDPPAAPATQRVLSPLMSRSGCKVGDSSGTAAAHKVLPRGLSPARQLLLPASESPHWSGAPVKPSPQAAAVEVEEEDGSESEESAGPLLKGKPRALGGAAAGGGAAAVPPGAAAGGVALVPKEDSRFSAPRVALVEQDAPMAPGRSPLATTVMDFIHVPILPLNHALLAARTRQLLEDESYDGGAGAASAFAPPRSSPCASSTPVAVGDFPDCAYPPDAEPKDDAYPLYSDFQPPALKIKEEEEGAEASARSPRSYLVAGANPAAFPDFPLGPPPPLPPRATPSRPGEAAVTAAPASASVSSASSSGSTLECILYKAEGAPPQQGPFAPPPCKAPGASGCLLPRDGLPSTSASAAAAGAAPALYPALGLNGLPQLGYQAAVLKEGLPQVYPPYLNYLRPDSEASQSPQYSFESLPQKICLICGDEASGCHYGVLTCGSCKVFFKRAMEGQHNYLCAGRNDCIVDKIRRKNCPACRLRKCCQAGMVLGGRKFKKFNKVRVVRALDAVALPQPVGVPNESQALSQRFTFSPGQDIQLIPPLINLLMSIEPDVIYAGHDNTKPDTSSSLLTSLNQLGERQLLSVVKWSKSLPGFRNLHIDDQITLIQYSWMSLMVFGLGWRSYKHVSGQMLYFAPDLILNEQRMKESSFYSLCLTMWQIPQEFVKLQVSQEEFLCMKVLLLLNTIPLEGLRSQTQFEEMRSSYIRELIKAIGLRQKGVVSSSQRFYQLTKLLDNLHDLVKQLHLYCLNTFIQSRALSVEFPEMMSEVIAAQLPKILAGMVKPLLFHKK
Outline: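 Cells (PR-UAS-bla HEK 293T, GripTite) were plated in assay medium containing 2% charcoal-stripped FBS and incubated 6 hr. Test compounds in DMSO were added for 16 hr at 37C. FRET substrate was then loaded for 2 hr at room temperature before fluorescence reading.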

[3] = target: Progesterone receptor (Homo sapiens) (UniProt P06401); assay: qHTS assay to identify small molecule antagonists of the progesterone receptor (PR) signaling pathway (AID 1346795; active = well fitted inhibition curve with a large enough effect in the signal ratio in the repeat runs, not every such curve was filed as active; the % refers to the signal ratio; note: potency is the fitted concentration of half-maximal effect)
Outline: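 Antagonist mode: compounds tested against 1 nM (final) promegestone stimulation in HEK293T cells expressing PR-UAS-bla reporter, 16 hr at 37C, 5% CO2; beta-lactamase activity detected via B/G FRET substrate after 2 hr at room temperature.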

[4] = qHTS assay to identify small molecule antagonists of the progesterone receptor (PR) signaling pathway - cell viability counter screen (AID 1346798); note: series mostly up to about 92 µM; nearly all actives have a fitted effect of over 50% in size
Outline: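 Counter screen for cytotoxicity: viability of PR-UAS-bla HEK293T cells was measured with CellTiter-Glo luminescence following 16 hr compound exposure in the presence of R5020.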

[5] = qHTS assay to identify small molecule agonists of the progesterone receptor (PR) signaling pathway - cell viability counter screen (AID 1346799; calls by dose curve; note: nearly all actives have a fitted effect of over 45% in size)
Outline: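 Cells (PR-UAS-bla HEK293T) are plated at 3,000/well in 2% charcoal-stripped FBS medium, rested 6 hr, dosed and incubated 16 hr at 37C. CellTiter-Glo is then added and luminescence measured after 30 min at room temperature.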

[6] = qHTS assay to identify small molecule antagonists of the TGF-beta/Smad signaling pathway - cell viability counter screen (AID 1346824); note: nearly all actives have a fitted effect of over 50% in size
Outline: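 Cytotoxicity counter-screen run in the same wells as the beta-lactamase Smad reporter read: CellTiter-Glo luminescence after 30 min at room temperature. HEK 293T SBE-bla cells had 5 hr compound exposure at 37 C with TGF-beta1 (0.25 ng/mL stock).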

[7] = qHTS assay to identify small molecule agonists of the TGF-beta/Smad signaling pathway - cell viability counter screen (AID 1346829); note: top concentration of the series differs between compounds; nearly all actives have a fitted effect of over 45% in size
Outline: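 Luminescence from CellTiter-Glo, read after a 30 min room-temperature incubation, gives cell viability of SBE-bla HEK 293T cells treated 5 hr with compounds at 37 C.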

[8] = target: Thyrotropin receptor (Homo sapiens) (UniProt P16473); assay: qHTS assay to identify small molecule antagonists of the thyroid stimulating hormone receptor (TSHR) signaling pathway (AID 1259385; calls by dose curve; note: nearly all actives have a fitted effect of over 20% in size)
Sequence of Thyrotropin receptor (Homo sapiens) (P16473 whole entry, looked up): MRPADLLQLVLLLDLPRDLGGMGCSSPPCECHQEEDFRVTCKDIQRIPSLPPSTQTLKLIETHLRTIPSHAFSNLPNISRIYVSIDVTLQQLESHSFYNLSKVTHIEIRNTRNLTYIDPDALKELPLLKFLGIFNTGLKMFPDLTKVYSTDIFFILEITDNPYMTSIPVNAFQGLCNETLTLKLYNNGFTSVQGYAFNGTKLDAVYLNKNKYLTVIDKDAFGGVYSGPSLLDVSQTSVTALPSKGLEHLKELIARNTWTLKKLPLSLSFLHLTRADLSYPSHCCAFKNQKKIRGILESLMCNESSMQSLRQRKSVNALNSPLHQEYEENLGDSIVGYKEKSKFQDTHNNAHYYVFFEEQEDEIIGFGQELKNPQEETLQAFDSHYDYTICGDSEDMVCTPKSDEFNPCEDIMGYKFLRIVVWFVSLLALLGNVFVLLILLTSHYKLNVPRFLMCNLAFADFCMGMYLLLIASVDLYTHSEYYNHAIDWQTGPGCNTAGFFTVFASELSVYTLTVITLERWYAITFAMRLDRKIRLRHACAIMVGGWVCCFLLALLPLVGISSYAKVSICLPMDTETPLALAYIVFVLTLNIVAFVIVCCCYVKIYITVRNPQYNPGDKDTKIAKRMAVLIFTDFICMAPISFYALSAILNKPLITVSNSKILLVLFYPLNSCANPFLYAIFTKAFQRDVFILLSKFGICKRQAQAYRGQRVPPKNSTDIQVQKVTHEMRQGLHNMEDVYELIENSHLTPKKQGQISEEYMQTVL
Outline: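 Antagonist mode: compound-treated TSHR-expressing HEK293 cells were stimulated with 1.5 ng/mL TSH (final) in presence of Ro20-1724 for 30 min at RT. HTRF cAMP detection after 1 h; each compound tested at 15 concentrations, triplicate.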

[9] = qHTS assay to identify small molecule agonists or antagonists of the thyroid stimulating hormone receptor (TSHR) signaling pathway - wild type cell line counter screen (AID 1259384; calls by dose curve)
Outline: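 Counter screen in untransfected Hek293: compounds (15-point titration, triplicate) plus phosphodiesterase inhibitor Ro20-1724 added after 18 h plating; 30 min RT. Intracellular cAMP via competitive d2/cryptate immunoassay, 1 h incubation.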

C/C=C(\C)C(=O)OCCc1ccccc1
outcome [1]: inactive
Potency [2]: inactive
Potency [3]: inactive
outcome [4]: inactive
outcome [5]: inactive
outcome [6]: inactive
outcome [7]: inactive

CC(C)[C@H]1CC[C@H](C)C[C@@H]1O
outcome [8]: inactive
outcome [1]: inactive
Potency [2]: inactive
Potency [3]: inactive
outcome [4]: inactive
outcome [5]: inactive
outcome [6]: inactive
outcome [7]: inactive

CCn1cc(C(=O)O)c(=O)c2cnc(N3CCCC3)nc21
cAMP activity change [9]: -5.06% [at 8.39 µM]
activity change, negative = inhibition [8]: -0.0847% [at 8.39 µM]
activation [2]: 0.947% [at 8.39 µM]
activity change, negative = inhibition [3]: 1.66% [at 8.39 µM]
activity change, negative = cytotoxicity [4]: 1.24% [at 8.39 µM]
activity change, negative = cytotoxicity [5]: 1.71% [at 8.39 µM]
viability change, negative = cytotoxic [6]: 10.1% [at 6.97 µM]
activity change, negative = cytotoxicity [7]: 3.95% [at 6.97 µM]

COc1c2occc2c(OC)c2c(=O)cc(C)oc12
outcome [9]: inactive
outcome [8]: inactive
Potency [2]: inactive
outcome [4]: inactive
outcome [5]: inactive
outcome [6]: inactive
outcome [7]: inactive

O=[N+]([O-])c1c(Cl)cc(Cl)cc1Cl
outcome [9]: inactive
outcome [1]: inactive
outcome [4]: inactive
outcome [5]: inactive
outcome [6]: inactive
outcome [7]: inactive

O=Cc1ccccc1Cl
outcome [1]: inactive
Potency [2]: inactive
Potency [3]: inactive
outcome [4]: inactive
outcome [5]: inactive
outcome [6]: inactive
outcome [7]: inactive

CCC(=O)CC
outcome [1]: inactive
Potency [3]: inactive
outcome [4]: inactive
outcome [5]: inactive
outcome [6]: inactive
outcome [7]: inactive

CC(=O)OC(C)=O
outcome [9]: inactive
outcome [8]: inactive
Potency [3]: inactive
outcome [4]: inactive
outcome [5]: inactive
outcome [6]: inactive
outcome [7]: inactive

O=S(=O)(O)c1ccc2c(N=Nc3ccc(S(=O)(=O)O)c4ccccc34)c(O)c(S(=O)(=O)O)cc2c1
cAMP activity change [9]: -0.796% [at 8.39 µM]
activity change, negative = inhibition [8]: -3.96% [at 8.39 µM]
activity change, negative = inhibition [3]: -1.68% [at 8.39 µM]
activity change, negative = cytotoxicity [4]: 12.1% [at 8.39 µM]
activity change, negative = cytotoxicity [5]: 18.6% [at 8.39 µM]
viability change, negative = cytotoxic [6]: 5.53% [at 6.97 µM]
activity change, negative = cytotoxicity [7]: 12.6% [at 6.97 µM]

C=C(C)[C@@H]1CC=C(C)C(=O)C1
outcome [8]: inactive
outcome [1]: inactive
Potency [2]: inactive
Potency [3]: inactive
outcome [4]: inactive
outcome [5]: inactive
outcome [6]: inactive
outcome [7]: inactive

CC(C)=CCC/C(C)=C/COC=O
outcome [8]: inactive
outcome [1]: inactive
Potency [3]: inactive
outcome [4]: inactive
outcome [5]: inactive
outcome [6]: inactive
outcome [7]: inactive

O/N=C/C=N/O
outcome [9]: inactive
outcome [8]: inactive
Potency [3]: inactive
outcome [4]: inactive
outcome [5]: inactive
outcome [6]: inactive
outcome [7]: inactive

C=CCOC(=O)CCCCCC
outcome [8]: inactive
outcome [1]: inactive
Potency [2]: inactive
Potency [3]: inactive
outcome [4]: inactive
outcome [5]: inactive
outcome [6]: inactive
outcome [7]: inactive

CC(=O)C(C)O (configuration not stated)
outcome [9]: inactive
outcome [8]: inactive
outcome [4]: inactive
outcome [5]: inactive
outcome [6]: inactive
outcome [7]: inactive

CCCCC1CCC(O)CC1 (configuration not stated)
outcome [1]: inactive
Potency [2]: inactive
outcome [4]: inactive
outcome [5]: inactive
outcome [6]: inactive
outcome [7]: inactive

Cc1cccc(Cl)c1
outcome [8]: inactive
Potency [2]: inactive
Potency [3]: inactive
outcome [5]: inactive
outcome [6]: inactive
outcome [7]: inactive

CCCCCCCCCCCCCBr
outcome [1]: inactive
Potency [3]: inactive
outcome [4]: inactive
outcome [5]: inactive
outcome [6]: inactive
outcome [7]: inactive

CC(=O)O[Si](C)(OC(C)=O)OC(C)=O
outcome [9]: inactive
outcome [1]: inactive
Potency [2]: inactive
Potency [3]: inactive
outcome [4]: inactive
outcome [5]: inactive
outcome [6]: inactive
outcome [7]: inactive

O=NN(CCCl)C(=O)NC1CCCCC1
outcome [9]: inactive
outcome [1]: inactive
Potency [2]: inactive
Potency [3]: inactive
outcome [4]: inactive
outcome [5]: inactive
outcome [6]: inactive
outcome [7]: inactive

OCC1(CO)COCOC1
outcome [8]: inactive
outcome [1]: inactive
Potency [2]: inactive
outcome [4]: inactive
outcome [6]: inactive
outcome [7]: inactive

CC(=O)c1cc(C)oc1C
outcome [1]: inactive
Potency [2]: inactive
Potency [3]: inactive
outcome [4]: inactive
outcome [5]: inactive
outcome [6]: inactive
outcome [7]: inactive

c1ccc(B(c2ccccc2)c2ccccc2)cc1
outcome [1]: inactive
Potency [3]: 54.4 µM (active)
outcome [4]: inactive
outcome [5]: inactive
outcome [6]: inactive
outcome [7]: inactive

O=C1NC(c2ccccc2)(c2ccccc2)C(=O)N1COP(=O)(O)O
outcome [8]: inactive
outcome [1]: inactive
Potency [2]: inactive
Potency [3]: inactive
outcome [4]: inactive
outcome [5]: inactive
outcome [6]: inactive
outcome [7]: inactive

C=Cc1ccc(C(C)(C)C)cc1
outcome [8]: inactive
outcome [1]: inactive
Potency [2]: inactive
Potency [3]: inactive
outcome [4]: inactive
outcome [5]: inactive
outcome [6]: inactive
outcome [7]: inactive

COc1ccc(CCO)cc1
outcome [8]: inactive
outcome [1]: inactive
Potency [2]: inactive
Potency [3]: inactive
outcome [4]: inactive
outcome [6]: inactive
outcome [7]: inactive

CN1CCOC(c2ccccc2)c2ccccc2C1 (configuration not stated)
outcome [8]: inactive
outcome [1]: inactive
Potency [2]: inactive
Potency [3]: inactive
outcome [4]: inactive
outcome [5]: inactive
outcome [6]: inactive
outcome [7]: inactive

CC1=NN(c2ccc(S(=O)(=O)O)cc2)C(=O)C1
outcome [8]: inactive
outcome [1]: inactive
Potency [2]: inactive
outcome [4]: inactive
outcome [5]: inactive
outcome [6]: inactive
outcome [7]: inactive

C=CCCCCCCCC
outcome [9]: inactive
outcome [8]: inactive
Potency [2]: inactive
outcome [4]: inactive
outcome [5]: inactive
outcome [6]: inactive
outcome [7]: inactive
